Experimental findings from PMC7862700, “An all-to-all approach to the identification of sequence-specific readers for epigenetic DNA modifications on cytosine” are described below.

Assay in all cases: DAPPL (digital affinity profiling via proximity ligation, sequencing); 10 mM Tris-HCl pH 7.5, 50 mM NaCl, 1 mM DTT, 4% glycerol, room temperature, 30 min; GST-TFs on glutathione beads, 16-mer random dsDNA library, 0.1% formaldehyde crosslink after washing; high values mean tight binding
In assay [1] the target is T1, FEV (Homo sapiens, UniProt Q99581 1-238).
T1 sequence: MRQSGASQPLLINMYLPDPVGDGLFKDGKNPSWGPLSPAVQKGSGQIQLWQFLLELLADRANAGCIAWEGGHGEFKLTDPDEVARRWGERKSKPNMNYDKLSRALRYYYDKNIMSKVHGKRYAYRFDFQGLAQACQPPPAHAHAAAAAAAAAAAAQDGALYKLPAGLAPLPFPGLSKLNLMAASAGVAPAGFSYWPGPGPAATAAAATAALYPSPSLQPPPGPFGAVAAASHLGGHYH
As to conditions: protein: recombinant; tags: N-terminal GST; dsDNA, one strand shown. In outline: (§1)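 Human transcription factors fused to GST were expressed in yeast, captured on glutathione beads, given DNA barcodes and pooled with a GST-only negative control. Pools were incubated with 200 nmole of a 16-mer random double-stranded DNA library in Tris/NaCl/DTT/glycerol buffer at room temperature for 30 min. They were then washed, crosslinked with 0.1% formaldehyde, proximity-ligated (BsaI/T4 ligase, 1 h, 37 °C), PCR-amplified and sequenced on an Illumina NextSeq500. Binding signal is each 6-mer's read frequency for a factor divided by its frequency for the GST control.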

The target of assay [2] is ETV5 (Homo sapiens, UniProt P41161 1-510). Conditions: protein: recombinant; tags: N-terminal GST; dsDNA, one strand shown. In outline:
as §1

Assay [3] deals with HSF1 (Homo sapiens, UniProt Q00613 1-529). Conditions: protein: recombinant; tags: N-terminal GST; chain copies: 3; dsDNA, one strand shown. The gist of the method: as §1
In assay [4] the target is T2, SPIC (Homo sapiens, UniProt Q8N5J4 1-248).
T2 sequence: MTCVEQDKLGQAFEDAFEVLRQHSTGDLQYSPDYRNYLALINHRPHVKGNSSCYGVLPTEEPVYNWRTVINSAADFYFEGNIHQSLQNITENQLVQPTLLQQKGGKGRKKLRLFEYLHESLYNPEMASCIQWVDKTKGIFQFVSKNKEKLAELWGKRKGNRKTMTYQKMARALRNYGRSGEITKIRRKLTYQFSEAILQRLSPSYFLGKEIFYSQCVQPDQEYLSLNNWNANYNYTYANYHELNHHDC
Conditions: protein: recombinant; tags: N-terminal GST; dsDNA, one strand shown. In outline: as §1

The target of assay [5] is ELF4 (Homo sapiens, UniProt Q99607 1-663). Conditions: protein: recombinant; tags: N-terminal GST; dsDNA, one strand shown. The gist of the method: as §1
For assay [6], the target named is T3, ELK4 (Homo sapiens, UniProt P28324-2 1-405).
T3 sequence: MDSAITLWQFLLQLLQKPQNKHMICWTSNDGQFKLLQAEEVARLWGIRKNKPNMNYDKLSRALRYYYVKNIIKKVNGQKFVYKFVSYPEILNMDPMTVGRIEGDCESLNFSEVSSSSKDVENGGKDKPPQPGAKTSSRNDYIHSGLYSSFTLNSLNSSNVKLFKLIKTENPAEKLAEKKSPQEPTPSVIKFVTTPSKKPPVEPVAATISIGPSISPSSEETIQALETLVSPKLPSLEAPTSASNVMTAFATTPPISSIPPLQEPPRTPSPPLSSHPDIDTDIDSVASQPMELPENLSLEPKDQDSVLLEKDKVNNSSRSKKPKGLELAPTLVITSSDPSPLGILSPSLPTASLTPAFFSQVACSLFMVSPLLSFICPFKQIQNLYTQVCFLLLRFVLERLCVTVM
Conditions: protein: recombinant; tags: N-terminal GST; dsDNA, one strand shown. In outline:
as §1

Assay [7] deals with T4, ETV2 (Homo sapiens, UniProt O00321 1-342).
T4 sequence: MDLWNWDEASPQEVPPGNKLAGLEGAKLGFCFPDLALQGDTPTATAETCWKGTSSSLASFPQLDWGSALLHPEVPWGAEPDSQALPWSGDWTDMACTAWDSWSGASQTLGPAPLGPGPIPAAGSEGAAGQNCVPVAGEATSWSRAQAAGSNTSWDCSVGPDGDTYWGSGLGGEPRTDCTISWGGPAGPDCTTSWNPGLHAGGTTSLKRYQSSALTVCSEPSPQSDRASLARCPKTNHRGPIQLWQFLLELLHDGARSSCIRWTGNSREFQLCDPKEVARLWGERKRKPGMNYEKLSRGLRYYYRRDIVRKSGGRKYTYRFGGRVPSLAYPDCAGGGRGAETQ
Conditions: protein: recombinant; tags: N-terminal GST; dsDNA, one strand shown. In outline:
as §1

Assay [8] concerns the target T5, ELF3 (Homo sapiens, UniProt P78545 1-371).
T5 sequence: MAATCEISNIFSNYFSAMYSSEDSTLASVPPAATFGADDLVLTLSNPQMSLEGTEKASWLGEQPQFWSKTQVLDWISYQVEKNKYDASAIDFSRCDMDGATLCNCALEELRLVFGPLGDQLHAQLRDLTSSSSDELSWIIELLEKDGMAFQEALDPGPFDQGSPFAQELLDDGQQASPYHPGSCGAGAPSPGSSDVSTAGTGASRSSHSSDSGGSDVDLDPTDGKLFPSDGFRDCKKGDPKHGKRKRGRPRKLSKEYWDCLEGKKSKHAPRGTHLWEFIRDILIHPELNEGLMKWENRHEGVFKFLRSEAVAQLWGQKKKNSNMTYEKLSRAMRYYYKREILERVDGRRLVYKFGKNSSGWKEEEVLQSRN
Conditions: protein: recombinant; tags: N-terminal GST; dsDNA, one strand shown. In outline:
as §1

Assay [9] addresses CRX (Homo sapiens, UniProt O43186 1-299). As to conditions: protein: recombinant; tags: N-terminal GST; dsDNA, one strand shown. In outline:
as §1

Assay [10] concerns the target ETV1 (Homo sapiens, UniProt P50549 1-477). As to conditions: protein: recombinant; tags: N-terminal GST; dsDNA, one strand shown. In outline:
as §1

Assay [11] has as its target T6, ERF (Homo sapiens, UniProt P50548 1-548).
T6 sequence: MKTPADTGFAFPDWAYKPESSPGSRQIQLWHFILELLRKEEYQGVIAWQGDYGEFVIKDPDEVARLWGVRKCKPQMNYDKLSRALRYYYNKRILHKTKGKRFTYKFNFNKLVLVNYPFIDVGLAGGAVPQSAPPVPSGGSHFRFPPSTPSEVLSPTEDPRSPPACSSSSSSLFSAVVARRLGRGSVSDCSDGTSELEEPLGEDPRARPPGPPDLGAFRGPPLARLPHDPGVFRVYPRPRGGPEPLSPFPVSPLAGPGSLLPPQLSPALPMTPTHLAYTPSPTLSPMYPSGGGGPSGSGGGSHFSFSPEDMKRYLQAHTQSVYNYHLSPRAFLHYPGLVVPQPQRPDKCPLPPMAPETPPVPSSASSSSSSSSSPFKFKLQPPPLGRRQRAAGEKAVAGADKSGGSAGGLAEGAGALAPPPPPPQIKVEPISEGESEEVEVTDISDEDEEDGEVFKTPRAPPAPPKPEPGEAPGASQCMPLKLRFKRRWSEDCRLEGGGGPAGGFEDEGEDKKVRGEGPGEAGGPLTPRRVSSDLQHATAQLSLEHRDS
As to conditions: protein: recombinant; tags: N-terminal GST; dsDNA, one strand shown. The gist of the method: as §1

Assay [12] deals with T7, ETV3L (Homo sapiens, UniProt Q6ZN32 1-361).
T7 sequence: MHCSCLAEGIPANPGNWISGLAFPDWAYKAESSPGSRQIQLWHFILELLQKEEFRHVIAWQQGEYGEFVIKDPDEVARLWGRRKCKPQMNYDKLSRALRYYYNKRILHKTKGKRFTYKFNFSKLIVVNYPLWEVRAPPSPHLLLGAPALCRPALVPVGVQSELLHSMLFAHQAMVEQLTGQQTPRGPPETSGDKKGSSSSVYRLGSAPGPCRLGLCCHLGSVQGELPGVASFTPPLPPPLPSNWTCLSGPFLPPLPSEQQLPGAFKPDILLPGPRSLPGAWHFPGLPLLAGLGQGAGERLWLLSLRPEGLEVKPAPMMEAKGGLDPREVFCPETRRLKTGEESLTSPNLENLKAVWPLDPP
Conditions: protein: recombinant; tags: N-terminal GST; dsDNA, one strand shown. The gist of the method:
as §1

Assay [13] deals with T8, ETS2 (Homo sapiens, UniProt P15036 1-469).
T8 sequence: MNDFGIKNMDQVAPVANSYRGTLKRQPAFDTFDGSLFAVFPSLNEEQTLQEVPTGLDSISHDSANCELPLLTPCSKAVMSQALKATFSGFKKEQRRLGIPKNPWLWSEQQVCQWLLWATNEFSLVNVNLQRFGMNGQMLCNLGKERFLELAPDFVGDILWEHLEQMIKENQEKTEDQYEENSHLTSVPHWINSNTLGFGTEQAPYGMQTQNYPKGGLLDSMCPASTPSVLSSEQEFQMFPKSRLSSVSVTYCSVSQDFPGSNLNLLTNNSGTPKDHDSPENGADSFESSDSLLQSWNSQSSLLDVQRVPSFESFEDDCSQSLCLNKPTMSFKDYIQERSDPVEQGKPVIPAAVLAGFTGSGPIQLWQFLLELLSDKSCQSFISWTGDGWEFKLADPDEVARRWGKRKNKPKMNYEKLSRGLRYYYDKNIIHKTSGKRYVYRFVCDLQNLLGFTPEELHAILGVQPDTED
As to conditions: protein: recombinant; tags: N-terminal GST; dsDNA, one strand shown. In outline: as §1

In assay [14] the target is T9, SPDEF (Homo sapiens, UniProt O95238 1-335).
T9 sequence: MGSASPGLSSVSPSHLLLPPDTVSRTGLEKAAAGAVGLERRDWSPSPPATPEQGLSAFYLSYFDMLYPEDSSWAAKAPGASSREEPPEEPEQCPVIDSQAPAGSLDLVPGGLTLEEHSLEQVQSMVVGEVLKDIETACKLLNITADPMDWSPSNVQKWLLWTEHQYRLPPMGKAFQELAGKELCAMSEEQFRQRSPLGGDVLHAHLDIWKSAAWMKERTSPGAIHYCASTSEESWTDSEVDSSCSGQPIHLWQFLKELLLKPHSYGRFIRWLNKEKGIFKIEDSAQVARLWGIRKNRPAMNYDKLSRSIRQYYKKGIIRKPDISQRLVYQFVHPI
As to conditions: protein: recombinant; tags: N-terminal GST; dsDNA, one strand shown. In outline:
as §1

For assay [15], the target named is T10, ETV7 (Homo sapiens, UniProt Q9Y603 1-341).
T10 sequence: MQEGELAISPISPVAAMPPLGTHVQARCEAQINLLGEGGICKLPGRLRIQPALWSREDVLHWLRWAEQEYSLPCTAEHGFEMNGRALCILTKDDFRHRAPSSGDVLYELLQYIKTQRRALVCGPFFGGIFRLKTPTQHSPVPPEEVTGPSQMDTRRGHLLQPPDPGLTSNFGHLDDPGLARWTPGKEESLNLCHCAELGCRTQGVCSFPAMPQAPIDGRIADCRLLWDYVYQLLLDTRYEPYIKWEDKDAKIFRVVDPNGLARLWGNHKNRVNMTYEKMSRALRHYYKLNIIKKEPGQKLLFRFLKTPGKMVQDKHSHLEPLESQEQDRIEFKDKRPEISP
As to conditions: protein: recombinant; tags: N-terminal GST; dsDNA, one strand shown. The gist of the method: as §1

Assay [16] has as its target T11, ELF5 (Homo sapiens, UniProt Q9UKW6-2 1-255).
T11 sequence: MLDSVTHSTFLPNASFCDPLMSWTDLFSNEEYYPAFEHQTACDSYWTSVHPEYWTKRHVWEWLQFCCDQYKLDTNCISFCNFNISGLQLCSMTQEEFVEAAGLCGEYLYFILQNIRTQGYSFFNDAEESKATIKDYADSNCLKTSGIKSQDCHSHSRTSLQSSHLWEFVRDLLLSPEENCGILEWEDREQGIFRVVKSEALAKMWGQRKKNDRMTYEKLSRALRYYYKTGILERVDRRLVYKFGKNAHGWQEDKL
Conditions: protein: recombinant; tags: N-terminal GST; dsDNA, one strand shown. In outline: as §1

Assay [17] concerns the target T12, ETV3 (Homo sapiens, UniProt P41162-2 1-143).
T12 sequence: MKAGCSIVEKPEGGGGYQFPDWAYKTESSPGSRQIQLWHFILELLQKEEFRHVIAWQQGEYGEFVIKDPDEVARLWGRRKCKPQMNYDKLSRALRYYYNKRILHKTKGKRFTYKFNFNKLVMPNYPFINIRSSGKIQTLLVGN
Conditions: protein: recombinant; tags: N-terminal GST; dsDNA, one strand shown. In outline:
as §1

Assay [18] has as its target ETV6 (Homo sapiens, UniProt P41212 1-452). Conditions: protein: recombinant; tags: N-terminal GST; dsDNA, one strand shown. In outline:
as §1

Sequence of ELF4 (Q99607 whole entry): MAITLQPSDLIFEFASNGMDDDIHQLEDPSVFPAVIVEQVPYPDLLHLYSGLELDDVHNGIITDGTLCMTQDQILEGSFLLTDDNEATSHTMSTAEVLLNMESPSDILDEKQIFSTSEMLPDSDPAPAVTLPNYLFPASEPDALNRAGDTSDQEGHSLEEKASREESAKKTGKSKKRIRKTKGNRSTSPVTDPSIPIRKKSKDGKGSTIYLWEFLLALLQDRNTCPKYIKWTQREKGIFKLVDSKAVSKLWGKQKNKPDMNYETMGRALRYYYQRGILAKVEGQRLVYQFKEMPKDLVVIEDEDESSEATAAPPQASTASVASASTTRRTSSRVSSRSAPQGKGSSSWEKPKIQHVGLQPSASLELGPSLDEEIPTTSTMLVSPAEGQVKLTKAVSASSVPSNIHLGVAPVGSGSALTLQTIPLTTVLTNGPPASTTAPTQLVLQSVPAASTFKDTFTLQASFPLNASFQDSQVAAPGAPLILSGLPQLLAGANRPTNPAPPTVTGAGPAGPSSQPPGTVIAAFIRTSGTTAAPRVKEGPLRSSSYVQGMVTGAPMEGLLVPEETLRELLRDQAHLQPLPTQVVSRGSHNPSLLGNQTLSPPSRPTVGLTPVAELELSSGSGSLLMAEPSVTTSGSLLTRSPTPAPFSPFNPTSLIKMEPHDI
Sequence of CRX (O43186 whole entry): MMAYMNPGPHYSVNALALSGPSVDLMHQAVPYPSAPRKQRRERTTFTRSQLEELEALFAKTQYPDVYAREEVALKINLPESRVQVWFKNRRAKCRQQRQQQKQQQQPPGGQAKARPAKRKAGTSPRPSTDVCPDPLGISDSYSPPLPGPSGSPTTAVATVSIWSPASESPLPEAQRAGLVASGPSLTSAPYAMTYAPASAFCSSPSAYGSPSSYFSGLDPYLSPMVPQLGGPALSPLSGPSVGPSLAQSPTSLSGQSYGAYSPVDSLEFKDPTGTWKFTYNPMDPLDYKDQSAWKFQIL
Sequence of ETV6 (P41212 whole entry): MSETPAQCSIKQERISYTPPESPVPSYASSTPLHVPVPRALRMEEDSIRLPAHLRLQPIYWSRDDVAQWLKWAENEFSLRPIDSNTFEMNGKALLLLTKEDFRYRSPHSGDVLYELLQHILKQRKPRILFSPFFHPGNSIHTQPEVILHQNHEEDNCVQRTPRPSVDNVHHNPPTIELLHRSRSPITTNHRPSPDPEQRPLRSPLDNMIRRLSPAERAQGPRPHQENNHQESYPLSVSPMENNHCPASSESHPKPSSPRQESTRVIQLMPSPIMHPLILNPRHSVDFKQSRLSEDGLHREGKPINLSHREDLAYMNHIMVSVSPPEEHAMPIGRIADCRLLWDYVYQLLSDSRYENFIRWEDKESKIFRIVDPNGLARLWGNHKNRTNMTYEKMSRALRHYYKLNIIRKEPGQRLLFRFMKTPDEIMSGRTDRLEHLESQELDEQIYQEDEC
Sequence of HSF1 (Q00613 whole entry): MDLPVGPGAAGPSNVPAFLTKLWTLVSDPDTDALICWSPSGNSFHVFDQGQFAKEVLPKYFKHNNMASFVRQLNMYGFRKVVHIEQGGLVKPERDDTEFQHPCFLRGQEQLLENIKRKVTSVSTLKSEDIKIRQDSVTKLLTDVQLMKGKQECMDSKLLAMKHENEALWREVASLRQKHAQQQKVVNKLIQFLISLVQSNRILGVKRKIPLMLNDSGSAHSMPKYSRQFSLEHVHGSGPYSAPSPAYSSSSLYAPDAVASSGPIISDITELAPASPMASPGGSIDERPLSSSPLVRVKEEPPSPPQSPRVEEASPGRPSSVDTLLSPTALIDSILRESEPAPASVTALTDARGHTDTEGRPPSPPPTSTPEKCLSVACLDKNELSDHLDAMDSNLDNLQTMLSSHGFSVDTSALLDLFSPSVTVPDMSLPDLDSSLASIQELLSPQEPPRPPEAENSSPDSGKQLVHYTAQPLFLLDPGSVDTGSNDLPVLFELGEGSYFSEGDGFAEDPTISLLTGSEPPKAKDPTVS
Sequence of ETV1 (P50549 whole entry): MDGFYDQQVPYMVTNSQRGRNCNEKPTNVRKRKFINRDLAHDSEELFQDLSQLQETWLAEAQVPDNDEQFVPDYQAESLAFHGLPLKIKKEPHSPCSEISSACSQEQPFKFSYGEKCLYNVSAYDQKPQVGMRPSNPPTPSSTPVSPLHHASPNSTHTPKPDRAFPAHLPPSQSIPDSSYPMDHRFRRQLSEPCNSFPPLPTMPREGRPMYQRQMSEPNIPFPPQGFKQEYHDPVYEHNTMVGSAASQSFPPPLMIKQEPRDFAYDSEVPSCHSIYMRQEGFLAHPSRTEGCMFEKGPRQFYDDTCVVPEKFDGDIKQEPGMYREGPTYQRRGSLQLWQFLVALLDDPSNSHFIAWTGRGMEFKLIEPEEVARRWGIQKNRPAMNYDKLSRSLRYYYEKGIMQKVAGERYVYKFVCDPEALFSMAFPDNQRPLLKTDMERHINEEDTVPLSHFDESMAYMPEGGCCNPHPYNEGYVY
Sequence of ETV5 (P41161 whole entry): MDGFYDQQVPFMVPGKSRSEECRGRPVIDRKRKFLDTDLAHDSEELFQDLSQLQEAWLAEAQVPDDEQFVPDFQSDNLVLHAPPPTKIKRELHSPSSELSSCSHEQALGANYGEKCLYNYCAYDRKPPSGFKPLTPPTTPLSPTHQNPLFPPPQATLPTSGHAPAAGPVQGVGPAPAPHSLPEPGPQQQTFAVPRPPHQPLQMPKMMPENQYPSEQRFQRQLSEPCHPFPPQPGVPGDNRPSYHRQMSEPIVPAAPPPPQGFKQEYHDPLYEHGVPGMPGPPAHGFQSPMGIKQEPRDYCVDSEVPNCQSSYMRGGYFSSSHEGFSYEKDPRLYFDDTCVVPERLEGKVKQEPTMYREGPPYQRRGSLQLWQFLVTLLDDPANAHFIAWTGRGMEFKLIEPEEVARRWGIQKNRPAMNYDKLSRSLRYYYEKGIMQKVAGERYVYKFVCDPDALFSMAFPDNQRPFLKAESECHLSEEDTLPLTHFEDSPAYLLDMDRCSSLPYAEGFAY

AATTCG: the binding signal in [1] is 1.26 fold enrichment (6-mer frequency, TF over GST control); in assay [2], 1.31 fold enrichment (6-mer frequency, TF over GST control); in assay [3] it was 1.76 fold enrichment (6-mer frequency, TF over GST control); in assay [4], 1.43 fold enrichment (6-mer frequency, TF over GST control); in [5], 1.26 fold enrichment (6-mer frequency, TF over GST control); in [6], 1.23 fold enrichment (6-mer frequency, TF over GST control). Also, the binding signal was 1.19 fold enrichment (6-mer frequency, TF over GST control) in [7]; 1.3 fold enrichment (6-mer frequency, TF over GST control) in assay [8]; 1.57 fold enrichment (6-mer frequency, TF over GST control) in assay [9]; 1.18 fold enrichment (6-mer frequency, TF over GST control) in assay [10]; 1.38 fold enrichment (6-mer frequency, TF over GST control) in assay [11]; 1.38 fold enrichment (6-mer frequency, TF over GST control) in assay [12]. For the same sequence, the binding signal in [13] was 1.23 fold enrichment (6-mer frequency, TF over GST control); in assay [14], 1.25 fold enrichment (6-mer frequency, TF over GST control); in assay [15] it was 1.32 fold enrichment (6-mer frequency, TF over GST control); in [16] it was 1.2 fold enrichment (6-mer frequency, TF over GST control); in assay [17], 1.29 fold enrichment (6-mer frequency, TF over GST control); in [18], 1.24 fold enrichment (6-mer frequency, TF over GST control).
